Experimental data reported in PubChem BioAssay (NCATS).
Inconclusive results are not listed. Active and inactive are the calls of the source. Calls come from the whole dose curve; as a rule, active = well fitted curve in the direction sought with a large enough effect; inconclusive = small, poorly fitted or top-dose-only effect, or another doubt; inactive = no such curve, though single readings can be large; an effect the other way counts as inactive or inconclusive.

Legend:
[1] = molecular target: Luciferin 4-monooxygenase (Photinus pyralis) (UniProt P08659); experiment: Biochemical firefly luciferase enzyme assay for NPC (AID 624030);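 note: purified P. pyralis luciferase at 10 nM with luciferin and ATP substrate; 0% = DMSO and -100% = full luciferase inhibition by PTC124 control; nearly all actives have a fitted effect of over 70% in size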
Sequence of Luciferin 4-monooxygenase (Photinus pyralis) (P08659 whole entry, looked up): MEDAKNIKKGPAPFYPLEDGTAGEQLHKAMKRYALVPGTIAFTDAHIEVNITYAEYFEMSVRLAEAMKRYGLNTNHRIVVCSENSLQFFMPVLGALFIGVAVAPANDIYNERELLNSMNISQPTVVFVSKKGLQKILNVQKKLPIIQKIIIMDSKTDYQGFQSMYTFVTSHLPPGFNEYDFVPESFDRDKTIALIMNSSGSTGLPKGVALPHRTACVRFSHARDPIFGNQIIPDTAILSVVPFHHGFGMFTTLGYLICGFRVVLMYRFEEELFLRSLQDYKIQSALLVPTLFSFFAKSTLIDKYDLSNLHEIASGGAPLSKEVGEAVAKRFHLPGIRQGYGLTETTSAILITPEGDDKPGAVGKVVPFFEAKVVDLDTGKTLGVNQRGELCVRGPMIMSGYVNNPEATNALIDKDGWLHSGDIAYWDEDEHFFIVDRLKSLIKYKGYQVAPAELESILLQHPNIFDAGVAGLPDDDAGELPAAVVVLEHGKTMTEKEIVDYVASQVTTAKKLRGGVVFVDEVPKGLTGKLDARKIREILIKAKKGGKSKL
In short: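 Counter-screen for direct inhibition of the luciferase enzyme by approved-drug library compounds, run at 10 nM enzyme in 50 mM Tris acetate (final). Luminescence was read within 5 min of enzyme-buffer addition and normalized to PTC124 versus DMSO (0%).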

[2] = qHTS profiling for inhibitors of Plasmodium falciparum proliferation (AID 504749); note: potency is the fitted concentration of half-maximal effect;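 for activity, negative = inhibition: 0% = DMSO vehicle and full inhibition = artemisinin control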; for all read-outs here: nearly all actives have a fitted effect of over 60% in size; details: P. falciparum in erythrocytes, SYBR Green DNA, 72 h; for activity, negative = inhibition: at 28.7 µM (top of the series)
In short: (§1)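 P. falciparum-infected erythrocytes (0.3% parasitemia, 2.5% hematocrit final) were exposed to compounds for 72 h at 37 C in 5% CO2, then lysed with SYBR Green buffer overnight at room temperature; parasite DNA fluorescence was normalized to artemisinin and DMSO controls.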

ATS189 = experiment: as above; details: P. falciparum in erythrocytes, SYBR Green DNA, 72 h; series mostly up to 28.7 µM
In short: as §1

CP185 = experiment: as above; details: P. falciparum in erythrocytes, SYBR Green DNA, 72 h; series mostly up to 28.7 µM
In short: as §1

CP191 = experiment: as above; details: P. falciparum in erythrocytes, SYBR Green DNA, 72 h; series mostly up to 28.7 µM
In short: as §1

CP192 = experiment: as above; details: P. falciparum in erythrocytes, SYBR Green DNA, 72 h; series mostly up to 28.7 µM
In short: as §1

CP238 = experiment: as above; details: P. falciparum in erythrocytes, SYBR Green DNA, 72 h; series mostly up to 28.7 µM
In short: as §1

CP250 = experiment: as above; details: P. falciparum in erythrocytes, SYBR Green DNA, 72 h; series mostly up to 28.7 µM
In short: as §1

CP252 = experiment: as above; details: P. falciparum in erythrocytes, SYBR Green DNA, 72 h; series mostly up to 28.7 µM
In short: as §1

CP256 = experiment: as above; details: P. falciparum in erythrocytes, SYBR Green DNA, 72 h; series mostly up to 28.7 µM
In short: as §1

CP262 = experiment: as above; details: P. falciparum in erythrocytes, SYBR Green DNA, 72 h; series mostly up to 28.7 µM
In short: as §1

CP329 = experiment: as above; details: P. falciparum in erythrocytes, SYBR Green DNA, 72 h; series mostly up to 28.7 µM
In short: as §1

Dd2 = experiment: as above; details: P. falciparum in erythrocytes, SYBR Green DNA, 72 h; series mostly up to 28.7 µM
In short: as §1

FAB9 = experiment: as above; details: P. falciparum in erythrocytes, SYBR Green DNA, 72 h; series mostly up to 28.7 µM
In short: as §1

PC49 = experiment: as above; details: P. falciparum in erythrocytes, SYBR Green DNA, 72 h; series mostly up to 28.7 µM
In short: as §1

TAB109 = experiment: as above; details: P. falciparum in erythrocytes, SYBR Green DNA, 72 h; series mostly up to 28.7 µM
In short: as §1

[3] = qHTS for Inhibitors of Plasmodium falciparum (DD2) proliferation (AID 504314);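 note: parasite DNA measured by SYBR Green fluorescence after red cell lysis; plate controls were DMSO vehicle for no effect and artemisinin wells for full effect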
In short: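 Infected RBCs, 0.3% parasitemia, 2.5% Hct; compound 72 h, 37C/5% CO2; lyse + SYBR Green I, RT overnight, dark; read ex485/em535; normalize to DMSO and artemisinin 0.29 uM.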

[4] = qHTS for Inhibitors of Plasmodium falciparum (7G8) proliferation (AID 504316);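 note: 0% = DMSO vehicle and -100% = 0.29 µM artemisinin full kill; nearly all actives have a fitted effect of over 65% in size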
In short: (§2)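 Erythrocytes infected with P. falciparum line (0.3% parasitemia, 2.5% hematocrit final) incubated with compounds 72 h at 37 °C, 5% CO2; SYBR Green lysis buffer added, fluorescence read next day. Normalized to 0.29 uM artemisinin and DMSO.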

[5] = qHTS for Inhibitors of Plasmodium falciparum (CP250) proliferation (AID 504320);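 note: plate controls were DMSO vehicle for no effect and 0.29 µM artemisinin control for full effect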
In short: as §2

OCC1O[C@@H](O[C@@H]2C(CO)OC(O)C(O)C2O)C(O)C(O)C1O (stereo partly drawn)
inactive: Potency [1] | activity, negative = inhibition ([2]; parasite line A) 8.35% | activity, negative = inhibition ([2]; parasite line B) 4.55% | Potency (ATS189) | Potency (CP185) | Potency (CP191) | Potency (CP192) | Potency (CP238) | Potency (CP250) | Potency (CP252) | Potency (CP256) | Potency (CP262) | Potency (CP329) | Potency (Dd2) | Potency (FAB9) | Potency (PC49) | Potency (TAB109)

COC(=O)C1=C(C(=O)OC)[C@@H]2N(Cc3ccccc3)c3ccccc3[C@@]23C[C@@H](C(=O)OC)N(C(=O)NCCBr)C3=N1
inactive: Potency [3] | Potency [4] | Potency [5]

CC1CN(c2c(F)c(N)c3c(=O)c(C(=O)O)cn(C4CC4)c3c2F)CC(C)N1 (stereo not drawn)
inactive: Potency [1] | activity, negative = inhibition ([2]; parasite line A) -2.02% | activity, negative = inhibition ([2]; parasite line B) 11% | Potency (ATS189) | Potency (CP185) | Potency (CP191) | Potency (CP192) | Potency (CP238) | Potency (CP250) | Potency (CP252) | Potency (CP256) | Potency (CP262) | Potency (CP329) | Potency (Dd2) | Potency (FAB9) | Potency (PC49) | Potency (TAB109)

COc1ccc(C(=O)/C(Br)=C/C(=O)O)cc1
inactive: Potency [1] | activity, negative = inhibition ([2]; parasite line A) -21.1% | activity, negative = inhibition ([2]; parasite line B) -8.61% | Potency (ATS189) | Potency (CP185) | Potency (CP192) | Potency (CP238) | Potency (CP250) | Potency (CP252) | Potency (CP256) | Potency (CP262) | Potency (CP329) | Potency (Dd2) | Potency (FAB9) | Potency (PC49)

CCCC(=O)Nc1c(I)cc(I)c(C[C@H](CC)C(=O)O)c1I
inactive: Potency [1] | activity, negative = inhibition ([2]; parasite line A) 2.81% | activity, negative = inhibition ([2]; parasite line B) -1.24% | Potency (ATS189) | Potency (CP185) | Potency (CP191) | Potency (CP192) | Potency (CP238) | Potency (CP250) | Potency (CP252) | Potency (CP256) | Potency (CP262) | Potency (CP329) | Potency (Dd2) | Potency (FAB9) | Potency (PC49) | Potency (TAB109)

COc1cccc2c1C(=O)c1c(O)c3c(c(O)c1C2=O)C[C@@](O)(C(=O)CO)C[C@@H]3OC1CC(N)C(O)C(C)O1 (stereo partly drawn)
active: Potency ([2]; parasite line A) 2000 nM | Potency ([2]; parasite line B) 3160 nM | Potency (ATS189) 2510 nM | Potency (CP185) 2240 nM | Potency (CP191) 2240 nM | Potency (CP192) 1900 nM | Potency (CP238) 2240 nM | Potency (CP250) 2510 nM | Potency (CP252) 2510 nM | Potency (CP256) 2240 nM | Potency (CP262) 2390 nM | Potency (CP329) 1900 nM | Potency (Dd2) 1260 nM | Potency (FAB9) 3160 nM | Potency (PC49) 5620 nM | Potency (TAB109) 2000 nM
inactive: Potency [1]

CC1(C)CC1C(=O)N/C(=C/CCCCSCC(N)C(=O)O)C(=O)O (stereo not drawn)
inactive: Potency [1] | activity, negative = inhibition ([2]; parasite line A) 9.99% | activity, negative = inhibition ([2]; parasite line B) -1.88% | Potency (ATS189) | Potency (CP185) | Potency (CP191) | Potency (CP192) | Potency (CP238) | Potency (CP250) | Potency (CP252) | Potency (CP256) | Potency (CP262) | Potency (CP329) | Potency (Dd2) | Potency (FAB9) | Potency (PC49) | Potency (TAB109)

CCN(CC)CCOCCOC(=O)C(CC)(CC)c1ccccc1 (tested in a mixture with another compound)
active: Potency (CP191) 10000 nM | Potency (CP256) 5620 nM | Potency (Dd2) 891 nM
inactive: Potency [1] | Potency (CP192) | Potency (CP262) | Potency (FAB9) | Potency (TAB109)

C=C1CC2C3C=C(C)C4=CC(=O)CCC4(C)C3CCC2(C)[C@@]1(OC(C)=O)C(C)=O (stereo partly drawn)
inactive: Potency [1] | activity, negative = inhibition ([2]; parasite line B) -26.9% | Potency (CP185) | Potency (CP192) | Potency (CP238) | Potency (CP250) | Potency (CP252) | Potency (CP329) | Potency (Dd2) | Potency (FAB9) | Potency (PC49) | Potency (TAB109)
